A selection: hits, their analogues and other compounds. The true share with any hit is near 7.5%.
FLuc counter = qHTS profiling assay for firefly luciferase inhibitor/activator using purifed enzyme and Km concentrations of substrates (counterscreen for miR-21 project). Luciferin 4-monooxygenase (Photinus pyralis), P08659. purified FLuc, Km substrates, luminescence inhibition. Potency, µM (doses to about 57.5 µM), for inactives: at the highest dose activity change, negative = inhibition, most hits filed as inhibitors. 360,000 compounds, 6.9% hits;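 note: plate controls were vehicle for no effect and reference inhibitor for full effect; nearly all actives have a fitted effect of over 55% in size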
Target sequence (P08659 whole entry, looked up): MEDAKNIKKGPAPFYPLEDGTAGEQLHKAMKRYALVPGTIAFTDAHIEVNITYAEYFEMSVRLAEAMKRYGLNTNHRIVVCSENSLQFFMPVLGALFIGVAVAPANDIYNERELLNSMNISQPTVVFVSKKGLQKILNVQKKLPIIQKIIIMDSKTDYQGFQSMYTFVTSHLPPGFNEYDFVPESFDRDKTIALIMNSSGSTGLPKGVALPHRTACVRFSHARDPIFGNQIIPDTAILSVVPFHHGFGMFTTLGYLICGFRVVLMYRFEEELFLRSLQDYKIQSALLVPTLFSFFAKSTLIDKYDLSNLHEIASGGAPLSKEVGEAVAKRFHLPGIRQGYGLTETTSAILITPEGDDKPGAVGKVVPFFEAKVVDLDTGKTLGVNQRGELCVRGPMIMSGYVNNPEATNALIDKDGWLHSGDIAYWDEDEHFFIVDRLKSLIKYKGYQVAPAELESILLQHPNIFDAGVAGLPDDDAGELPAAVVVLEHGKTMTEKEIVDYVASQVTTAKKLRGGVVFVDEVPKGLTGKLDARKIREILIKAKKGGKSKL
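Purified P. pyralis luciferase (10nM final) with 10uM D-luciferin and 10uM ATP (Km levels) in 50mM Tris acetate pH 7.5, 10mM Mg acetate, 0.01% Tween-20, 0.05% BSA; qHTS 6-point titration, ~60 µM downward; luminescence read.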
NPC1 prom act = qHTS Assay for NPC1 Promoter Activators; Huh7 NPC1 promoter luciferase reporter, 24 h; Potency, µM (titrated, usually from 9.22 µM), inactives show at the top dose activation, most hits filed as activators; 320,000 compounds, 2.4% hits; AID 485313, 2010; note: % of control where 0% means no effect; nearly all actives have a fitted effect of over 60% in size
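Huh7 reporter cells (NPC1 promoter driving luciferase) are dosed with compound for 24 h at 37 °C, 5% CO2; luciferase detection reagent is then added and luminescence measured after 10 min at ambient temperature.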
ELG1 genotox = qHTS screen for small molecules that induce genotoxicity in human embryonic kidney (HEK293T) cells expressing luciferase-tagged ELG1; HEK293T ELG1-luciferase reporter, luminescence, 16 h; Potency, µM (highest dose often 46 µM), inactives show top-dose activity change, positive = activation, hits mostly activators; 330,000 compounds, 1.3% hits; note: % of control where 0% means no effect; nearly all actives have a fitted effect of over 60% in size
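16 hr compound incubation (37 °C, 5% CO2) of HEK293T cells carrying luciferase-tagged ELG1; luciferase then measured by ONE-Glo luminescence after 30 min at RT.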
Rab9 promoter act = qHTS Assay for Rab9 Promoter Activators; AID 485297, 2010; Potency, µM (top dose mostly 9.22 µM), for the others: at the highest dose activation, negative = inhibition, most hits filed as activators; 320,000 compounds, 2.8% hits; Huh7 Rab9 promoter-luciferase reporter, luminescence, 24 h; note: % of control where 0% means no effect; nearly all actives have a fitted effect of over 60% in size
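Measured in stably transfected Huh7 cells bearing a Rab9 promoter–luciferase construct: 24 h compound treatment at 37 °C, followed by luminescence detection.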
SMN2 splice up = qHTS Assay for Enhancers of SMN2 Splice Variant Expression. HEK293 SMN2-luciferase splicing reporter, luminescence, 30-36 h. Potency, µM (titrated, usually from 46.1 µM), for inactives: top-dose activity change, positive = activation, actives largely listed as activators. 210,000 compounds, 2.8% hits; note: % of control where 0% means no effect; nearly all actives have a fitted effect of over 55% in size
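qHTS luciferase splicing reporter: luminescence rises when SMN2 exon 7 is included in transfected HEK293 cells. Compound exposure lasted 30-36 h at 37C, with 4.5 mM final sodium butyrate as control, followed by a ONE-Glo read.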
KinaseGlo FLuc = Counterscreen for Luciferase (Kinase-Glo TM) Inhibition; Luciferin 4-monooxygenase (Photuris pensylvanica), Q27757; Kinase-Glo luciferase, ATP luminescence, 8 min; Potency, µM (series often up to 38.3 µM), for the others: at the highest dose activity change, negative = inhibition, hits mostly inhibitors; 200,000 compounds, 0.28% hits; AID 1379, 2008; note: % is set by controls: 0 for no effect and ±100 for the full control effect; nearly all actives have a fitted effect of over 60% in size
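Recombinant Kinase-Glo luciferase, 10 uM ATP (linear range), luciferin; imidazole pH 7.2 / KCl / MgCl2 / Tween / BSA buffer; 8 min RT; luminescence.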
An asterisk follows results filed as active; ? = inconclusive; nt = not tested or not shown; [ ] = another dose, or the depositor's remark. Calls come from the whole dose curve; as a rule, active = well fitted curve in the direction sought with a large enough effect; inconclusive = small, poorly fitted or top-dose-only effect, or another doubt; inactive = no such curve, though single readings can be large; an effect the other way counts as inactive or inconclusive. Potency is the fitted concentration of half-maximal effect.

SMILES | FLuc counter | NPC1 prom act | ELG1 genotox | Rab9 promoter act | SMN2 splice up | KinaseGlo FLuc
COc1ccc(-c2cn3nc(SCC(=O)Nc4cc(C)cc(C)c4)ccc3n2)cc1 | 3.8µM* | nt | nt | nt | nt | nt
Cc1occc1C(=O)N/N=C/c1cccnc1 | -23% | 12% | 15% | 10% | 16% | ?
CCn1ccc2c(OCC(=O)Nc3ccc(C)c(Cl)c3)cccc2c1=O | -2% | nt | nt | nt | nt | nt
O=S(=O)(c1ccc(NC(=S)N/N=C/c2ccc(O)c(O)c2)cc1)N1CCOCC1 | 17µM* | -2% | 3% | -5% | nt | nt
O=C(COc1ccc(F)cc1Br)Nc1ccccc1N1CCOCC1 | 10% | 2% | -13% | 4% | nt | nt
COC(=O)Cc1cc(=O)[nH]c(Nc2nc3ccccc3o2)n1 | 17µM* | 5% | 8% | -4% | 24% | 4%
COc1ccc(Nc2nc3ccccc3c(=O)[nH]2)cc1 | -19% | -5% | 5% | 4% | nt | nt
Cc1ccccc1C1C(C#N)=C2N=C(N)c3c(sc4c3CCCCC4)N2C2=C1C(=O)CCC2 (configuration not stated) | -1% | 2% | -10% | -12% | 0% | 0%
O=C(Nc1nccs1)c1ccc(NC(=O)c2ccco2)cc1 | 17µM* | 4µM* | ? | 2.8µM* | ? | -3%
CCOC(=O)C1CCN(C(=O)CNC(=O)c2nn(-c3ccc(OC)cc3)c(=O)c3ccccc23)CC1 | 2.7µM* | 24% | -3% | 26% | nt | nt
CSc1ncccc1C(=O)OCc1ccccc1 | 19µM* | 20% | ? | ? | 1% | -5%
Cc1ccc(NC(=S)Nc2ccccn2)c(C)c1 | 8.5µM* | ? | ? | 2.8µM* | nt | nt
O=C(NC1CCCC1)C(c1ccccn1)N(C(=O)c1csnn1)c1ccccc1Br (configuration not stated) | 1% | 1% | 0% | 2% | nt | nt
O=C(COc1ccccc1Br)NC1CC1 | -17% | 12% | ? | 4%[1.84 µM] | nt | nt
COc1cc(/C=N/Nc2ccc(Cl)c(C(=O)O)c2)ccc1OC(=O)c1ccc(F)cc1 | ? | 2.8µM* | ? | ? | nt | nt
O=C(NC(=O)c1ccccc1O)c1ccc(C(F)(F)F)cc1 | 3µM* | ? | 5% | ? | nt | nt
O=C(O)COc1ccccc1/C=N/NC(=O)c1cc(-c2ccc(Cl)cc2)nc2ccccc12 | 0.95µM* | -1% | 0% | -2% | nt | nt
O=C(CCCc1cccs1)Nc1ccc2c(c1)OCO2 | 11µM* | 2.2µM* | ? | 2.8µM* | 14µM* | -3%
O=C(N=Nc1c(O)[nH]c2ccccc12)c1ccc2c(c1)OCO2 | 0.6µM* | 2.2µM* | ? | 0.56µM* | 11µM* | 10µM*
CCN(C(=O)COC(=O)c1oc2ccc(OC)cc2c1C)C1CCCCC1 | 2% | -2% | 12% | 2% | nt | nt
O=C(OCc1ccc(COC(=O)c2cccnc2Cl)cc1)c1cccnc1Cl | ? | -5% | -3% | -7% | -4% | -2%
COc1ccc(NC(=O)CCC(=O)NCc2ccco2)c([N+](=O)[O-])c1 | 2% | -5% | -1% | 4% | nt | nt
C/C(=N\NC(=O)c1cc(Br)ccc1O)c1ccccn1 | 17µM* | ? | 21µM* | ? | nt | nt
O=C(N/N=C/c1ccc(Cl)cc1)c1n[nH]c2c1CCCC2 | ? | ? | 8.2µM* | 18% | nt | nt
COC(=O)/C=C1\S/C(=N/N=C/c2ccccc2)NC1=O | 6µM* | 2% | 0% | -3% | 6% | 2%
SMILES | FLuc counter | NPC1 prom act | ELG1 genotox | Rab9 promoter act | SMN2 splice up | KinaseGlo FLuc
CSc1nsc2nc(=O)c(/C=C3\C=Nc4ccccc43)c(N)n12 | 17µM* | 14% | ? | 28% | 3% | -2%
COc1ccc(-c2cn3c(C)c(C(=O)Nc4cccc(NC(C)=O)c4)sc3n2)cc1 | 9.5µM* | 9% | 2% | -3% | -18% | -1%
O=C(N/N=C/c1sc2ccccc2c1O)c1cccc2ccccc12 | 17µM* | -21% | 11% | -13% | -92% | -1%
O=c1cc(N=Nc2ccc(O)cc2)[nH]c(=O)[nH]1 | nt | nt | nt | nt | -25%[9.22 µM] | -10%[7.66 µM]
Cc1ccc2nc3sc(C(=O)N4CCOCC4)c(N)c3cc2c1 | 0.12µM* | 0.25µM* | ? | 0.11µM* | -73% | -27%
COC(=O)c1sccc1NC(=O)c1ccc(C(C)C)cc1 | 11µM* | 28% | 15% | 3.5µM* | nt | nt
CC1(c2ccc3noc(-c4ccc(F)cc4)c3c2)OCCO1 | ? | 1% | -1% | -2% | -72% | 13%
Cc1ccc(Cl)cc1NS(=O)(=O)c1ccc2oc(=O)c3ncn(C)c3c2c1 | -12% | nt | nt | nt | nt | nt
CC(=O)c1ccc(NC(=O)c2cnsn2)cc1 | 12µM* | 2µM* | ? | 1µM* | nt | -12%
COc1cccc(OC)c1C(=O)Nc1ccc(-c2nc3ncccc3o2)cc1 | 2% | nt | nt | nt | 0% | nt
N#C/C(=C\c1cccs1)C(=O)c1ccccc1Cl | 21µM* | 2% | -10% | -6% | nt | nt
O=C(NCCc1cccc(F)c1)/C(=C/c1cccnc1)NC(=O)c1ccccc1 | -2% | -1% | 1% | -5% | 0% | 3%
CCOC(=O)C1CCCN(C2=NC(=O)/C(=C/c3ccc(OC)cc3OC)S2)C1 (configuration not stated) | ? | -4% | -3% | -6% | nt | nt
CC(C)[C@H](CO)Nc1nc(Nc2cccc(Cl)c2)c2ncn(C(C)C)c2n1 | nt | nt | nt | nt | nt | 1%
C/C(=N\OC(=O)c1ccc(Cl)c(Cl)c1)c1sc(C)nc1C | 5.4µM* | -1% | 1% | -2% | -10% | 2%
Cc1ccc(-c2cc(C(=O)NCC3CCCO3)c3ccccc3n2)cc1C (configuration not stated) | 6.7µM* | 6% | -6% | 3% | 16% | 3%

Source: PubChem BioAssay
